Measured values reported in PubChem BioAssay (EPA / NIEHS).
Where “and” joins values, the source holds several entries; their conditions need not be identical. Equal values may be shown once. Some compounds were tested as several samples or in several runs, with calls that do not always agree. Calls of active or inactive are those of the source. How the source made its calls: active means hit-call score of the fitted dose curve at least 0.9, where 1 is the maximum; inactive means score below 0.9.

How the values were obtained:
[1] = molecular target: Transcription factor E2F1 (Homo sapiens) (UniProt Q01094); assay: ATG_E2F_CIS: Attagene CIS-FACTORIAL HepG2 Assay for human E2F Transcription Factor 1 (AID 2282935); settings: HepG2 Attagene cis-reporter, E2F reporter RNA transcripts; actives raise or lower the signal
In short: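 In this cis-factorial format, endogenous factor activity drives transfected reporters in HepG2; transcripts collected at 24 h are quantified by fluorescence after RT-PCR and capillary separation.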

[2] = ATG_E_Box_CIS: Attagene CIS-FACTORIAL HepG2 Assay for human Enhancer Box (E-box) (AID 2282936); settings: HepG2 E-box cis-reporter transcription, actives raise or lower the signal
In short: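 Measured 24 h post-dosing in HepG2 cells transfected with multiple cis-regulated reporter units, signal being reporter mRNA induction detected by fluorescent RT-PCR with capillary electrophoresis; gain or loss fitted against DMSO.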

[3] = ATG_M_61_CIS: Attagene CIS-FACTORIAL HepG2 Assay for M61 Transcription Factor (Internal Marker) (AID 2282937); settings: HepG2 Attagene CIS-FACTORIAL M61 internal marker reporter; actives raise or lower the signal
In short: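 Readout: fluorescent reporter mRNA fragments resolved by capillary electrophoresis after RT-PCR. Transiently transfected human HepG2 cells carried MRTU constructs reporting endogenous TF activity; 24 h chemical exposure; gain or loss of signal fitted relative to DMSO.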

[4] = ATG_EGR_CIS: Attagene CIS-FACTORIAL HepG2 Assay for human Early Growth Response 1 (EGR1) (AID 2282938); settings: HepG2 Attagene CIS-FACTORIAL EGR reporter mRNA; actives raise or lower the signal
In short: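 Read-out: fluorescent reporter-mRNA fragments resolved by capillary electrophoresis after RT-PCR, 24 h post-dose in transiently transfected HepG2. Endogenous transcription-factor activity reported via cis-element-regulated reporter units; gain or loss fitted relative to DMSO.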

[5] = ATG_M_19_CIS: Attagene CIS-FACTORIAL HepG2 Assay for M19 Transcription Factor (Internal Marker) (AID 2282939); settings: HepG2 Attagene CIS-FACTORIAL M19 internal marker reporter; actives raise or lower the signal
In short: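 Signals come from fluorescence of labelled reporter-specific PCR fragments resolved by capillary electrophoresis, following 24 h treatment of HepG2 cells transfected with cis-promoter reporter units; activity was fitted in both directions relative to DMSO.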

[6] = ATG_ERE_CIS: Attagene CIS-FACTORIAL HepG2 Assay for Estrogen Response Element (ERE) (AID 2282940); settings: HepG2 ERE cis-reporter, Attagene RNA transcript; actives raise or lower the signal
In short: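 Fluorescence of capillary-separated, FAM-labelled reporter cDNA fragments indicates reporter mRNA levels in HepG2 cells exposed to chemicals for 24 h. Transient transfection with cis-regulated units; data fitted in both directions against DMSO.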

[7] = ATG_Ets_CIS: Attagene CIS-FACTORIAL HepG2 Assay for human Erythroblast Transformation Specific (ETS) (AID 2282941); settings: HepG2 ETS cis-reporter transcription, actives raise or lower the signal
In short: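 Endogenous transcription factor activity read as reporter mRNA via RT-PCR and capillary electrophoresis, with gain or loss fitted bidirectionally against DMSO. Human HepG2 liver cells, transiently transfected CIS reporter constructs, 24 h exposure.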

[8] = ATG_FoxO_CIS: Attagene CIS-FACTORIAL HepG2 Assay for human Forkhead box O (FoxO) (AID 2282943); settings: HepG2 Attagene cis-reporter, FoxO element, mRNA; actives raise or lower the signal
In short: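 24 h chemical exposure, HepG2 with transient cis-MRTU transfection. RNA extraction, oligo(dT) RT, reporter-specific PCR, primer-extension labelling, HpaI digestion, CE fragment analysis; bidirectional fit, DMSO baseline.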

[9] = ATG_GATA_CIS: Attagene CIS-FACTORIAL HepG2 Assay for human GATA Binding Protein (AID 2282944); settings: HepG2 GATA cis-element reporter, Attagene multiplex mRNA; actives raise or lower the signal
In short: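 After transfecting HepG2 cells with multiple cis-regulated reporter units, chemicals are dosed for 24 h; isolated RNA undergoes RT-PCR and fluorescent labeling before capillary electrophoresis, with activity expressed against DMSO.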

[10] = ATG_GLI_CIS: Attagene CIS-FACTORIAL HepG2 Assay for human Zinc Finger Protein GLI1 (AID 2282945); settings: HepG2, Attagene cis-factorial reporter mRNA, GLI element; actives raise or lower the signal
In short: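 HepG2 cells transiently transfected with cis-promoter multiplexed reporter units report endogenous transcription factor activity. After 24 h chemical exposure, reporter mRNA was quantified by RT-PCR, 6-FAM labelling, HpaI digestion and capillary electrophoresis, with bidirectional fitting against DMSO.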

[11] = molecular target: Bile acid receptor (Homo sapiens) (UniProt Q96RI1); assay: ATG_IR1_CIS: Attagene CIS-FACTORIAL HepG2 Assay for human Nuclear Receptor Subfamily 1 Group H Member 4 (NR1H4), IR1 submotif (AID 2282946); settings: IR1 reporter transcription, actives raise or lower the signal
In short: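 Readout: reporter transcript levels by RT-PCR with fluorescent capillary electrophoresis, from HepG2 cells transiently transfected with multiplexed cis-regulated reporters and dosed 24 h. Gain- or loss-of-signal fitted versus DMSO negative control.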

[12] = ATG_ISRE_CIS: Attagene CIS-FACTORIAL HepG2 Assay for human Interferon Regulatory Factor 1 (IRF1) binding to an Interferon-Stimulated Response Element (ISRE) (AID 2282948); settings: HepG2 ISRE cis-reporter (Attagene), mRNA transcription readout; actives raise or lower the signal
In short: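 Endogenous transcription factor activity read as reporter transcript abundance via RT-PCR and capillary electrophoresis. HepG2 cells transiently transfected, 24 h chemical exposure. Gain or loss fitted against DMSO baseline.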

[13] = ATG_M_06_CIS: Attagene CIS-FACTORIAL HepG2 Assay for M06 Transcription Factor (Internal Marker) (AID 2282950); settings: HepG2 Attagene CIS-FACTORIAL M06 internal marker reporter; actives raise or lower the signal
In short: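 HepG2 liver cells, 24 h exposure. Reporter transcripts from transfected cis-element constructs quantified by RT-PCR/capillary electrophoresis fluorescence. Bidirectional curve fit against DMSO.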

[14] = molecular target: Hypoxia-inducible factor 1-alpha (Homo sapiens) (UniProt Q16665); assay: ATG_HIF1a_CIS: Attagene CIS-FACTORIAL HepG2 Assay for human Hypoxia Inducible Factor 1 (HIF1A) (AID 2282951); settings: HepG2 Attagene cis-factorial HIF1a reporter transcription; actives raise or lower the signal
In short: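 RT-PCR/capillary electrophoresis fluorescence readout of reporter transcripts from endogenous-TF-driven cis elements in transfected HepG2 cells, 24 h exposure; activity fitted in both directions against DMSO controls.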

[15] = molecular target: Hepatocyte nuclear factor 6 (Homo sapiens) (UniProt Q9UBC0); assay: ATG_HNF6_CIS: Attagene CIS-FACTORIAL HepG2 Assay for human Hepatocyte Nuclear Factor 6 (HNF6) (AID 2282952); settings: HepG2 Attagene cis-factorial HNF6 reporter transcription; actives raise or lower the signal
In short: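 First, HepG2 cells were transfected with the multiplexed cis reporter library and dosed with chemical for 24 h. Next, RNA was reverse-transcribed, PCR-amplified and fluorescently labelled. Finally, HpaI-digested fragments were read by capillary electrophoresis.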

[16] = molecular target: Heat shock factor protein 1 (Homo sapiens) (UniProt Q00613); assay: ATG_HSE_CIS: Attagene CIS-FACTORIAL HepG2 Assay for human Heat Shock Transcription Factor 1 (HSE) (AID 2282953); settings: HepG2 HSE cis-reporter, Attagene RNA transcription; actives raise or lower the signal
In short: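 Endogenous transcription factor activity captured via cis-promoter reporter units transfected into HepG2; treatment lasted 24 h. Fluorescence intensity of reporter fragments analysed with bidirectional curve fitting, DMSO baseline.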

[17] = ATG_MRE_CIS: Attagene CIS-FACTORIAL HepG2 Assay for human Metal Responsive Element (MRE) (AID 2282954); settings: HepG2 MRE cis-reporter transcription, Attagene multiplex; actives raise or lower the signal
In short: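 Readout: capillary electrophoresis of 6-FAM-labelled, HpaI-digested RT-PCR reporter products. System: HepG2 cells carrying transient multiplexed cis reporters, dosed 24 h. Analysis: bidirectional fit, DMSO baseline.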

[18] = molecular target: Hepatocyte nuclear factor 3-beta (Homo sapiens) (UniProt Q9Y261); assay: ATG_FoxA2_CIS: Attagene CIS-FACTORIAL HepG2 Assay for human Forkhead box A2 (FOXA2) (AID 2282942); settings: HepG2 cis-reporter transcription factor activity, 24 h; actives raise or lower the signal
In short: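 Readout: fluorescent reporter transcripts resolved by capillary electrophoresis after RT-PCR. Transiently transfected HepG2, 24 h compound exposure, endogenous TF activity at cis promoter elements. Gain or loss of signal fitted relative to DMSO.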

[19] = ATG_GRE_CIS: Attagene CIS-FACTORIAL HepG2 Assay for human Glucocorticoid Response Elements (GRE) (AID 2282947); settings: HepG2 GRE cis-reporter, Attagene multiplex mRNA; actives raise or lower the signal
In short: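 HepG2, transient cis-reporter transfection, 24 h. Reporter mRNA: RT-PCR then CE, fluorescence. Fit both directions vs DMSO.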

[20] = ATG_M_32_CIS: Attagene CIS-FACTORIAL HepG2 Assay for M32 Transcription Factor (Internal Marker) (AID 2282949); settings: HepG2 Attagene cis-factorial M32 reporter, mRNA; actives raise or lower the signal;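 further: background control marker of the multiplexed CIS panel rather than a real target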
In short: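 Transient MRTU transfection of HepG2; 24 h compound treatment; TriZol RNA, oligo(dT) RT, reporter PCR, 6-FAM primer extension, HpaI cut, CE. Gain/loss of signal vs DMSO.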

Measured: AC50

Hypoxia-inducible factor 1-alpha (Homo sapiens), sequence (Q16665 whole entry, looked up): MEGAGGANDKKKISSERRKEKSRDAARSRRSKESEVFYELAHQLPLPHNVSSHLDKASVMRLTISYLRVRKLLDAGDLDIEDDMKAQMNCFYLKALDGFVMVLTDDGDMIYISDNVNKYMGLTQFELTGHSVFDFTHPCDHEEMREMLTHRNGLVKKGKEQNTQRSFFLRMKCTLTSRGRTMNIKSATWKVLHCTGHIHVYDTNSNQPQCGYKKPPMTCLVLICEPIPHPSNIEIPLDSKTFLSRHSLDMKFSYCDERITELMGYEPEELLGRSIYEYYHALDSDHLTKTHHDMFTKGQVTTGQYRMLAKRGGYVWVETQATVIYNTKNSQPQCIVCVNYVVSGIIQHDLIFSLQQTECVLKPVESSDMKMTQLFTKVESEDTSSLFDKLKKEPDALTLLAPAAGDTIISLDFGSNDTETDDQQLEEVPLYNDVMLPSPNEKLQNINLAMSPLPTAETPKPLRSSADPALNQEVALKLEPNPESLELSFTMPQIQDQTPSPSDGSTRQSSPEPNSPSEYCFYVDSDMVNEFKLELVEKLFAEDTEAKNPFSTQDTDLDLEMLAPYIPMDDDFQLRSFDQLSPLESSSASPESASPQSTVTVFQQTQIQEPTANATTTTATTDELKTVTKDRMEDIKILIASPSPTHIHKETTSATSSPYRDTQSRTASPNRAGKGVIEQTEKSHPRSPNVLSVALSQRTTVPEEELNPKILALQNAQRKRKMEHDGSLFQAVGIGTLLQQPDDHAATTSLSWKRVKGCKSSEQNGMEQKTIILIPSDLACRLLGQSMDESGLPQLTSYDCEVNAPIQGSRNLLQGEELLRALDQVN
Hepatocyte nuclear factor 6 (Homo sapiens), sequence (Q9UBC0 whole entry, looked up, the tested form may be a part): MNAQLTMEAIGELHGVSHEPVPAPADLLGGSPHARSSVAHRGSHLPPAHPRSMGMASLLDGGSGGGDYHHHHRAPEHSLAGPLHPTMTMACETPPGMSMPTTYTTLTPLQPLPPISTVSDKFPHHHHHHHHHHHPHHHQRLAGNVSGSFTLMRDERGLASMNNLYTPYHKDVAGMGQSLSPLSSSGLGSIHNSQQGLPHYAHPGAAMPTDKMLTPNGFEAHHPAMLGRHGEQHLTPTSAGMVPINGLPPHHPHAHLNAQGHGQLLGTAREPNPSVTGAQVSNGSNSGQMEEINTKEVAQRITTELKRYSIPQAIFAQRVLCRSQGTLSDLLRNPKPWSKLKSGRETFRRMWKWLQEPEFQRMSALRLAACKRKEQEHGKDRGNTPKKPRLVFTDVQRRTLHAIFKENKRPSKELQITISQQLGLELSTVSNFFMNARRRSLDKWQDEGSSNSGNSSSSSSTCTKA
Hepatocyte nuclear factor 3-beta (Homo sapiens), sequence (Q9Y261 whole entry, looked up): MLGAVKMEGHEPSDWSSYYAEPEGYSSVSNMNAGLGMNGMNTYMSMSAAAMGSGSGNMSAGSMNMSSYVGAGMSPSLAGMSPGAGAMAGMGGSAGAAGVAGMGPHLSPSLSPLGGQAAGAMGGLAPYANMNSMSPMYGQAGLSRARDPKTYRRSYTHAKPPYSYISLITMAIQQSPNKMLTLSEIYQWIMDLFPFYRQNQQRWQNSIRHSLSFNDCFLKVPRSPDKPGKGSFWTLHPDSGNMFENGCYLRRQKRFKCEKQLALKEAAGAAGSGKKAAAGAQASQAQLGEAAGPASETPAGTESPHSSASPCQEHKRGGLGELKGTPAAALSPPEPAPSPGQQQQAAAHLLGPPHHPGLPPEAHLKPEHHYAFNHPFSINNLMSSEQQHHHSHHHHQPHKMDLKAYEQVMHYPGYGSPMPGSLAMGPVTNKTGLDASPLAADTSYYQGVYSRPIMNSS
Transcription factor E2F1 (Homo sapiens), sequence (Q01094 whole entry, looked up): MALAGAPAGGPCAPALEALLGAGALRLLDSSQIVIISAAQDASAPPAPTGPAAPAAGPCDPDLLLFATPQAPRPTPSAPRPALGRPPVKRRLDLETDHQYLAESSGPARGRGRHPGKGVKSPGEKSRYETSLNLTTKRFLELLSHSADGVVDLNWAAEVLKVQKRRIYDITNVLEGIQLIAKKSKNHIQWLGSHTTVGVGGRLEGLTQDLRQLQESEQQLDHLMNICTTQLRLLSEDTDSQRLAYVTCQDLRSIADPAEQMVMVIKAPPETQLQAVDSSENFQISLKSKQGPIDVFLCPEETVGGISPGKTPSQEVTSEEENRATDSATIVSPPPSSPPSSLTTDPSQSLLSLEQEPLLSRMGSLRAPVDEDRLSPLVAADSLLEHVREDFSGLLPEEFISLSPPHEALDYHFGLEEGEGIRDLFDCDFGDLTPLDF
Bile acid receptor (Homo sapiens), sequence (Q96RI1 whole entry, looked up): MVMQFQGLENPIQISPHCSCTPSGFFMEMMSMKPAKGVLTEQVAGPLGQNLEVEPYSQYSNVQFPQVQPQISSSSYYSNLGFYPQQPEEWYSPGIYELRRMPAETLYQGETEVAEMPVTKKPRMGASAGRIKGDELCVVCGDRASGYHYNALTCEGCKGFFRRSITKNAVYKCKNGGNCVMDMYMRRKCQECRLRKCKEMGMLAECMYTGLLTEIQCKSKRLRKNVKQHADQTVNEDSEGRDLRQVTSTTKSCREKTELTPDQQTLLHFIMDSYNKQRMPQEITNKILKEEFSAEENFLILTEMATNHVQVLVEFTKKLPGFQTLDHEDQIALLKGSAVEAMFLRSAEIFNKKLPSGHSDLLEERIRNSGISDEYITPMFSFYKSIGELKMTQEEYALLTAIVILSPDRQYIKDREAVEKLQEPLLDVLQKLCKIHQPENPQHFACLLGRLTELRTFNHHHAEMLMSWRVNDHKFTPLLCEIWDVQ
Heat shock factor protein 1 (Homo sapiens), sequence (Q00613 whole entry, looked up, the tested form may be a part): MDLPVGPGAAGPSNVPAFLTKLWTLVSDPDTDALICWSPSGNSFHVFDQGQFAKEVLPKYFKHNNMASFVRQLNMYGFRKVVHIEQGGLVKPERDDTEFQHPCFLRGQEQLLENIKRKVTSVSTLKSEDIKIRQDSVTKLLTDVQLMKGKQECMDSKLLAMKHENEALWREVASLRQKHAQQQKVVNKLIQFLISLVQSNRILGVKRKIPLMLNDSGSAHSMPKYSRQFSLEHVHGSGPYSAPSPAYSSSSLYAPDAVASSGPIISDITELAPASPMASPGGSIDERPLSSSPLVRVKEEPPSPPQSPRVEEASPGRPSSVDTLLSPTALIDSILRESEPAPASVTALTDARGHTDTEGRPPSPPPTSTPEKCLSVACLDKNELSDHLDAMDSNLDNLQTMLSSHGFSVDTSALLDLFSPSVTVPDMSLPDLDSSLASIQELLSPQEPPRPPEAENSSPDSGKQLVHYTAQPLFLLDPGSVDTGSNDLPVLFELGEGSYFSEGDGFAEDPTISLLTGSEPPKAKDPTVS

FC(F)(I)C(F)(F)C(F)(F)C(F)(F)C(F)(F)C(F)(F)I
active: [4] 16.4 µM | [6] 0.0192 µM | [7] 18.3 µM | [8] 17.4 µM
not listed: [18] | [19] | [20]
inactive: all other assays above

CC1=C(/C=C/C(C)=C/C=C/C(C)=C/C(=O)O)C(C)(C)CCC1
active: [4] 21.5 µM | [6] 0.112 µM | [8] 44.4 µM | [16] 50.5 µM and 93 µM | [17] 39.7 µM and 55 µM
inactive: [1] | [2] | [3] | [4] | [6] | [7] | [8] | [9] | [10] | [13] | [15]

CC(=O)NC1(c2cccc(F)c2)CCN(CC[C@@]2(c3ccc(Cl)c(Cl)c3)CN(c3ccccc3)C(=O)CO2)CC1
active: [4] 28.5 µM | [6] 33 µM | [7] 51.9 µM | [10] 50.7 µM | [14] 8.61 µM | [16] 51.6 µM | [17] 45.5 µM
not listed: [11]
inactive: all other assays above

ClC1=C(Cl)C(Cl)(Cl)C(Cl)=C1Cl
active: [2] 6.36 µM | [4] 17.8 µM and 6.6 µM | [7] 17.7 µM and 16.2 µM | [8] 16.1 µM | [10] 11.1 µM and 6.27 µM | [12] 14.6 µM and 11.1 µM | [15] 8.06 µM | [16] 8.88 µM and 5.39 µM | [17] 20.2 µM and 6.9 µM
inactive: [1] | [2] | [3] | [5] | [6] | [8] | [9] | [20] | [13] | [14] | [15]

CCCCCCC(=O)O
not listed: [12] | [20]
inactive: all other assays above

CC(O)CO (centres undefined)
not listed: [12]
inactive: all other assays above
